Assay results reported in PubChem BioAssay AID1721 (National Center for Advancing Translational Sciences (NCATS), 2009).
Hit rate of the full screen: of about 290,000 compounds, about 1,100 (0.38%) were called active. This is one part of a sample in which actives are shown more often than they occur. Values without a mark were called inactive. Calls come from the whole dose curve; as a rule, active = well fitted inhibition curve with a large enough effect; inconclusive = small, poorly fitted or top-dose-only effect, or another doubt; inactive = no such curve, though single readings can be large or run the other way.
% is set by controls: 0 for no effect and ±100 for the full control effect; potency is the fitted concentration of half-maximal effect.

Each molecule was assayed against Pyruvate kinase (Leishmania mexicana) (UniProt Q27686) (assay: qHTS Assay for Inhibitors of Leishmania Mexicana Pyruvate Kinase (LmPK)). Conditions: purified LmPK, Kinase-Glo ATP luminescence, 1 h; series mostly up to 57.5 µM; activity change, negative = inhibition: at the top concentration.
Sequence of Pyruvate kinase (Leishmania mexicana) (Q27686 whole entry, looked up): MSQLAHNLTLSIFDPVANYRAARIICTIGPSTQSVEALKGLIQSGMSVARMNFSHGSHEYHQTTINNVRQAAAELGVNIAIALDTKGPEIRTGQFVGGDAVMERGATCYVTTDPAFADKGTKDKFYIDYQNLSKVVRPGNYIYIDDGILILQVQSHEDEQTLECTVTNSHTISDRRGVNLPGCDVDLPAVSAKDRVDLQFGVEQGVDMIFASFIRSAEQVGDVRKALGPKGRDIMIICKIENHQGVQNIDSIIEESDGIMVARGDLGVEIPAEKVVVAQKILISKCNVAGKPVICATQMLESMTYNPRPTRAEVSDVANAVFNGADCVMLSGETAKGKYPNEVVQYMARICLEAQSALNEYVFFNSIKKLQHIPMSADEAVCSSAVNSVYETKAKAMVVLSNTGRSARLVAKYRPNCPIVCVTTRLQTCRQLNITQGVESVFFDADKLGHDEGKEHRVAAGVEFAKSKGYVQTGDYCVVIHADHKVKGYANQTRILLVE
Excerpt: NIH Chemical Genomics Center [NCGC] Malcolm Walkinshaw, Hugh Morgan, Linda Gilmore University of Edinburgh, UK MLPCN Grant: 1 R03 MH085697-01 NCGC Assay Overview: Pyruvate kinase (L. Mexicana) (LmPK) enzyme was supplied as a highly purified (>95% pure) sulphate-free preparation from University of Edinburgh, UK and assayed for its ability to generate ATP from ADP using phosphoenolpyruvate (PEP) as a substrate. ATP generation was detected in a coupled reaction by luciferase-mediated luminescence, an ATP-dependent process. […] The enzyme was assayed at an intermediate level of activity to screen for both inhibitors and activators.
NCGC Assay Protocol Summary: Three uL of enzyme mix (kept on ice) in assay buffer (50 mM Imidazole pH7.2, 50 mM KCl, 7 mM MgCl2, 0.01% Tween 20, 0.05% BSA) containing PEP (0.5 mM final concentration) and LmPK (0.1 nM final concentration) was dispensed into white solid bottom 1,536 well microtiter plates. 23 nL of compound were delivered by a pin tool and 1 uL of ADP mix in assay buffer (r.t; 0.1 mM final ADP concentration) was added. Plates were incubated at room temperature for 1 hour. Two uL of detection mix (Kinase-Glo, Promega; at 4 degree Celsius protected from light) was added and luminescence read by a ViewLux (Perkin Elmer) at 1 second exposure/plate. Data were normalized to the uninhibited and AC100 inhibition (no enzyme). To monitor activation, the first column contained a five-fold concentration of LmPK (0.5 nM).
For Oc1ccc(N=Nc2nccs2)c(O)c1, the Potency was 25.1 µM (active).
CCOc1cccc(/C=C/c2ccc3ccccc3n2)c1OC(C)=O was tested, and the “activity change, negative = inhibition” value was -23%.
With COc1cc(C(C)=O)ccc1OC(=O)CN1C(=O)c2ccccc2C1=O the “activity change, negative = inhibition” value was 3.8%.
In the case of Cc1cnc(NC(=O)c2ccccn2)s1, the Potency is reported as 15.8 µM (active).
O=C(c1cc(-c2ccc(O)cc2)on1)N1CCOCC1 was tested, and the “activity change, negative = inhibition” value was -7.59%.
For Cc1ccc(/C=N/NC(=O)c2cc3ccccc3cc2O)o1, the “activity change, negative = inhibition” value was -2.32%.
In the case of C=CCNc1nc(N)c([N+](=O)[O-])c(NC2CCCCC2)n1, the “activity change, negative = inhibition” value is reported as 1.29%.
In the case of Cc1ccccc1Cn1c(=O)[nH]c2ccccc21, the “activity change, negative = inhibition” value is reported as 1.18%.
CCOC(=O)C1CCN(C(=O)C2CCCN(S(=O)(=O)c3ccc(OC)c(Cl)c3)C2)CC1 (stereo not given) was tested, and the “activity change, negative = inhibition” value was -1.27%.
CC(C(=O)Nc1ccc(O)c(C(=O)O)c1)N1C(=O)/C(=C/c2cccs2)SC1=S (stereo not given) was tested, and the “activity change, negative = inhibition” value was 20.1%.
In the case of COc1ccc2cc(S(=O)(=O)Nc3ccccn3)ccc2c1, the “activity change, negative = inhibition” value is reported as 4.52%.
In the case of O=C(CCc1ccccc1)Nc1ncc([N+](=O)[O-])s1, the “activity change, negative = inhibition” value is reported as 0.572%.
In the case of COc1ccc(OC)c(-n2c(=S)[nH]c3cc(C(=O)N4CCCCC4)ccc3c2=O)c1, the “activity change, negative = inhibition” value is reported as -8.77%.
With COc1ccccc1-n1cn[nH]c1=S the “activity change, negative = inhibition” value was -11.1%.
In the case of O=C(Nc1ncc([N+](=O)[O-])s1)C1COc2ccccc2O1 (stereo not given), the “activity change, negative = inhibition” value is reported as -20.8%.
For CC(=O)C1=C(O)C(=O)N(c2ccc(Br)cc2)C1c1ccc([N+](=O)[O-])cc1 (stereo not given), the “activity change, negative = inhibition” value was 4.85%.
With COc1ccc(S(=O)(=O)NCCOc2ccccc2)cc1F the “activity change, negative = inhibition” value was 6.43%.
With CCC1CCCCN1CCCNC(=O)c1cc2c(Cl)nc3ccccc3c2s1 (stereo not given) the “activity change, negative = inhibition” value was -3.62%.
With CCn1cc(C(=O)N[C@@H](C)C(=O)NCCO)c(=O)c2cc3c(cc21)OCO3 the “activity change, negative = inhibition” value was -2.59%.
CCOc1ccc(C2NC(=S)NC3=C2CCc2ccccc23)cc1 (stereo not given) was tested, and the “activity change, negative = inhibition” value was -18.4%.
In the case of CCn1c(SCC(=O)NC2CC2)nnc1-c1ccccc1OC, the “activity change, negative = inhibition” value is reported as 3.59%.
With Cc1cc(C2=NNC(=Nc3ccc(S(=O)(=O)N4CCOCC4)cc3)SC2)c(C)n1CC1CCCO1 (stereo not given) the “activity change, negative = inhibition” value was -17.2%.
With COc1ccc(-c2ccc(OC(=O)NC3CCS(=O)(=O)C3)cc2)cc1 (stereo not given) the “activity change, negative = inhibition” value was 1.14%.
With O=C(C[n+]1ccccc1)N/N=C/c1ccc(O)cc1 the “activity change, negative = inhibition” value was -8.31%.
In the case of CCCn1c(C2CCCN2c2nc(-c3ccc(OC)cc3)cs2)nc2ccccc21 (stereo not given), the “activity change, negative = inhibition” value is reported as -0.585%.
In the case of COc1ccc(CCNCc2c(-c3ccccc3)n(C)c3ccccc23)cc1, the “activity change, negative = inhibition” value is reported as -1.5%.
For O=C(Nc1ccccc1)c1ccc2c(c1)OCO2, the Potency was 15.8 µM (active).
With Cn1c(-c2ccco2)nc2cc3ccccc3cc21 the Potency was 12.6 µM (active).
CC1CCC(NC(=O)CN(C)S(=O)(=O)c2ccc3c(c2)c(=O)n(C)c(=O)n3C)CC1 (stereo not given) was tested, and the “activity change, negative = inhibition” value was -2.21%.
Cc1cc(-c2n[nH]c(=S)n2/N=C/c2ccco2)n[nH]1 was tested, and the “activity change, negative = inhibition” value was 6.46%.
COc1cccc(/C=C/c2ccc3ccccc3n2)c1OC(C)=O was tested, and the Potency was 25.1 µM (active).
Cc1cc(C)c(OCC(=O)N(Cc2cccs2)C2CCS(=O)(=O)C2)c(C)c1 (stereo not given) was tested, and the “activity change, negative = inhibition” value was 0.0184%.
O=C(C1CCCN(S(=O)(=O)c2ccccc2)C1)N1CCN(c2ccc(F)cc2)CC1 (stereo not given) was tested, and the “activity change, negative = inhibition” value was -5.11%.
With Cn1cccc1-c1nc2ccccc2n1C the “activity change, negative = inhibition” value was 0.62%.
In the case of COc1ccc(OCc2n[nH]c(=S)n2N)cc1, the “activity change, negative = inhibition” value is reported as 1.04%.
CCn1c(CNS(=O)(=O)c2ccc(Cl)cc2)n[nH]c1=S was tested, and the “activity change, negative = inhibition” value was 4.89%.
With O=C(Nc1nnc(C2=COCCO2)o1)c1ccc([N+](=O)[O-])s1 the “activity change, negative = inhibition” value was -1.89%.
For Cc1ccc(S(=O)(=O)N/N=C(\c2ccccc2)C2CC2)cc1, the “activity change, negative = inhibition” value was -1.1%.
With CC1CC(C)CN(CCOc2cccc3ccccc23)C1 (stereo not given) the “activity change, negative = inhibition” value was 0.618%.
O=C(CN1CCCCCC1)Nc1c(Cl)cc(Cl)cc1Cl was tested, and the “activity change, negative = inhibition” value was -2.33%.
O=C(c1ccc(F)cc1)n1c(=S)nc2ccccn21 was tested, and the Potency was 5.01 µM (active).
COc1ccc(-n2ncc3c2CC(C)(C)CC3NC(=O)CCc2c(C)noc2C)cc1 (stereo not given) was tested, and the “activity change, negative = inhibition” value was -2.13%.
For Cc1nc2ccc(C(=O)N/N=C/c3ccc(O)cc3)cc2[nH]1, the “activity change, negative = inhibition” value was 0.498%.
In the case of COc1ccc(S(=O)(=O)NCCCCOc2ccc(Cl)cc2)cc1, the “activity change, negative = inhibition” value is reported as -1.76%.
For Cc1ccc(N(C(=O)C(F)(F)F)C(C(=O)NC2CCCCC2)c2ccncc2)cc1C (stereo not given), the “activity change, negative = inhibition” value was -2.72%.
For CCn1c(-c2ccncc2)n[nH]c1=S, the “activity change, negative = inhibition” value was 3.37%.
In the case of COc1cccc(C(=O)c2cc3ccc(O)cc3oc2=O)c1, the Potency is reported as 14.1 µM (active).
For COc1ccc(OCC(=O)Nc2ccc(NC(=O)c3ccco3)c(C)c2)cc1, the “activity change, negative = inhibition” value was 3.97%.
With COC(=O)c1c(NC(=O)COC(=O)[C@@H](NS(=O)(=O)c2ccccc2)C(C)C)sc2c1CCC2 the “activity change, negative = inhibition” value was 2.43%.
Brc1ccc2nc(N3CCCC3)sc2c1 was tested, and the activity change, negative = inhibition was -0.864% [at 11.5 µM].
For S=c1[nH]nc(-c2cc(-c3ccccc3)n[nH]2)n1/N=C/c1c2ccccc2cc2ccccc12, the “activity change, negative = inhibition” value was 0.0251%.
For C[C@@H](NC(=O)OC(C)(C)C)c1nnc(S(=O)(=O)Cc2ccccc2)o1, the “activity change, negative = inhibition” value was 1.2%.
For COCCc1nn2c(=O)cc(COC(=O)c3cc(OC)c(OC)c(OC)c3)nc2s1, the “activity change, negative = inhibition” value was 4.84%.
COc1cc(SC)ccc1C(=O)Nc1nc(C)cs1 was tested, and the Potency was 10 µM (active).
CC(=O)N(C1=C(Cl)C(=O)c2ccccc2C1=O)c1ccc(C(=O)O)cc1 was tested, and the Potency was 4.47 µM (active).
